p53ts 32C tox = qHTS Screen for Compounds that Selectively Target Cancer Cells with p53 Mutations: Cytotoxicity of p53ts Cells at the Permissive Temperature; H1299-p53A138V at 32C, ATP luminescence viability, 24 h; Potency, µM (top dose mostly 46.1 µM), most hits filed as cytotoxic; actives 0.93% (n = 130,000); also: nearly all actives have a fitted effect of over 55% in size
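Viability by ATPlite luminescence after 24 h compound treatment (up to 46 uM) at the permissive 32C. Cells are H1299 carrying p53 A138V. Scale runs from DMSO basal to 100 uM tamoxifen as full kill; AC50 from Hill fits.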
UbGFP stabilizer = Ubiquitin-GFP Assay. Ubiquitin-GFP reporter cells, proteasome inhibition, GFP fluorescence; response scale: untreated = 0%, 10 µM MG-132 = 100%. Potency, µM (series often up to 45.9 µM), actives largely listed as activators. 67,000 tested, under 10 active; active = well fitted activation curve with a large enough effect, not every such curve was filed as active; inconclusive = small, poorly fitted or top-dose-only effect, or another doubt; inactive = no such curve, though single readings can be large or run the other way
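U2OS cells stably expressing ubiquitin(G76V)-GFP, seeded overnight in 0.5% FBS medium, were exposed to compounds (qHTS, 46 uM to 2.9 nM) for 4 hr at 37 °C. GFP-positive cells were counted by laser cytometry (488 ex/515 em), normalized between basal and 10 uM MG-132.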
HBB splice mod = qHTS Assay for Modulators of Hemoglobin Beta Chain Splicing; HBB splicing reporter cell assay, activation; EGFP reporter with mutant IVS2-654 intron; response scale: normalised to 500 nM splice-correcting PNA; Potency, µM (highest dose often 46.1 µM), actives largely listed as activators; actives 0.06% (n = 65,000)
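Compounds were applied for 2 days to HeLa EGFP-654 cells, 500/well in Optimem with 2% FCS. The reporter's EGFP is disrupted by mis-splicing of beta-globin intron IVS2-654. Readout: summed well GFP fluorescence from 488 nm laser scanning; reference was 500 nM antisense […] 654 PNA.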
p53ts 39C tox = qHTS Screen for Compounds that Selectively Target Cancer Cells with p53 Mutations: Cytotoxicity of p53ts Cells at the Nonpermissive Temperature. H1299-p53A138V viability at 39C, ATP luminescence, 24 h. Potency, µM (doses to about 46.1 µM), most hits filed as cytotoxic. actives 1.5% (n = 130,000). AID 902, 2007; also: nearly all actives have a fitted effect of over 55% in size
Epigenetic mod = qHTS Assay for Epigenetic Modulators | actives 0.09% (n = 68,000) | mouse C127i GFP locus derepression, cytometry, 30 h | Potency, µM (titrated, usually from 46.1 µM)
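Read-out is the number of GFP-positive cells, scored as fluorescent objects 20 to 120 um wide, reflecting derepression of a silenced CMV-GFP reporter in murine C127i cells after 30 h compound exposure at 37 C.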
Peg3 imprint = qHTS Assay for Compounds that Induce Erasure of Genomic Imprints; mouse ES Peg3-LacZ reporter, beta-gal luminescence, 40 h; Potency, µM (series often up to 60.7 µM), hits mostly activators; actives 0.02% (n = 110,000)
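Imprint erasure is scored as LacZ activity from the silenced maternal Peg3 allele in feeder-free female ES cells cultured 40 h with LIF. Luminescence is normalized to in-plate negative controls and fitted to the Hill equation.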
Each line names hits and unclear results; the compound was inactive in the other large screens; ! = a repeat was not active. Rows were chosen to be rich in hits. Some 1.6% of all compounds tested hit in one or more screens of this group. Unless noted, calls follow the shape of the dose curve; as a rule, active = well fitted curve in the direction sought with a large enough effect; inconclusive = small, poorly fitted or top-dose-only effect, or another doubt; inactive = no such curve, though single readings can be large; an effect the other way counts as inactive or inconclusive.

COc1ccc(-c2nnc(-c3ccc(N)cc3)o2)cc1	p53ts 32C tox inconclusive, p53ts 39C tox inconclusive
CCCN1CCN(CCCNC(=O)c2cc3c(s2)-c2c(C)cccc2OC3)CC1	p53ts 32C tox inconclusive, p53ts 39C tox 10µM (no result: UbGFP stabilizer, HBB splice mod, Epigenetic mod)
Cc1cc(NC(=O)c2ccc3c(c2)OCO3)no1	p53ts 32C tox 10µM, p53ts 39C tox 13µM
Cc1nn(Cc2ccc(C(=O)Nc3nccs3)cc2)c(C)c1Cl	none
C/C(=N/Nc1ccc2ccccc2n1)c1ccccc1O	p53ts 32C tox 3.2µM, p53ts 39C tox 2.5µM
COc1ccc(/C=C2\SC(=N)N(c3nccs3)C2=O)cc1OC	p53ts 32C tox inconclusive, p53ts 39C tox 14.1µM (no result: UbGFP stabilizer, HBB splice mod, Epigenetic mod, Peg3 imprint)
Cc1nc2cc(NCc3nc4ccccc4n3Cc3ccccc3)ccc2n1C	p53ts 32C tox 4µM, p53ts 39C tox 2µM (no result: UbGFP stabilizer, HBB splice mod, Epigenetic mod, Peg3 imprint)
CCS(=O)(=O)CCSc1nc(-c2ccc(Br)cc2)cc(-c2ccccc2)c1C#N	p53ts 39C tox inconclusive (no result: UbGFP stabilizer, HBB splice mod, Epigenetic mod)
Oc1c(C(Nc2ccccn2)c2ccccc2F)ccc2cccnc12 (stereo not given)	p53ts 39C tox 10µM (no result: UbGFP stabilizer, HBB splice mod, Epigenetic mod)
COCC(=O)Nc1sc2c(c1C(=O)OC)C(C(=O)OC)CC2 (stereo not given)	none
COc1ccc(-c2noc(CNC(=O)c3ccco3)n2)cc1	none (no result: UbGFP stabilizer, HBB splice mod, Epigenetic mod)
Cc1ccc(OC(=O)c2cc(-c3ccc4c(c3)OCCO4)on2)c(C)c1	p53ts 32C tox 20µM, p53ts 39C tox 13µM (no result: UbGFP stabilizer, HBB splice mod, Epigenetic mod)
N#Cc1nc(COc2ccccc2)oc1N1CCN(c2cccc(Cl)c2)CC1	none
CCOC(=O)c1c(-c2ccccc2)oc2ccc(NS(=O)(=O)c3ccccc3)cc12	p53ts 39C tox 16µM (no result: UbGFP stabilizer, HBB splice mod, Epigenetic mod)
Cc1ccc(Nc2c(-c3ccccn3)nc3ccc(Br)cn23)cc1	none (no result: UbGFP stabilizer, HBB splice mod, Epigenetic mod)
O=C(Nc1ccc(NC(=O)c2ccco2)nc1)c1cccnc1	p53ts 32C tox 10µM, p53ts 39C tox 13µM (no result: HBB splice mod)
CCN(c1ccccc1)S(=O)(=O)c1nnc(NC(=O)c2ccco2)s1	p53ts 32C tox inconclusive, p53ts 39C tox 1.3µM (no result: UbGFP stabilizer, HBB splice mod, Epigenetic mod)
Oc1cccc2ccc(Nc3ccccn3)nc12	p53ts 32C tox 15.8µM, p53ts 39C tox 10µM (no result: UbGFP stabilizer, HBB splice mod, Epigenetic mod, Peg3 imprint)
NS(=O)(=O)c1cccc2cccnc12	none
Cc1cccc(NC(=O)NCCn2c(=O)oc3ccc(C)cc32)c1	none (no result: UbGFP stabilizer, HBB splice mod, Epigenetic mod)
CC(C)(C)NS(=O)(=O)c1cccc2nsnc12	none
COc1ccc2nc(-c3cccc(N)c3)[nH]c2c1	p53ts 32C tox 7.94µM, p53ts 39C tox 15.8µM (no result: UbGFP stabilizer, HBB splice mod, Epigenetic mod, Peg3 imprint)
Cc1ccn2cc(C(=O)Nc3ccc4c(c3)OCCO4)nc2c1	p53ts 32C tox 13µM, p53ts 39C tox 13µM
N=C1S/C(=C\c2ccc(-c3cccc(Cl)c3)o2)C(=O)N1c1nccs1	none (no result: p53ts 32C tox, UbGFP stabilizer, HBB splice mod, Epigenetic mod, Peg3 imprint)
Cc1ccc(CN2C(=O)C(=O)c3cc(Br)cc(C)c32)cc1	p53ts 32C tox inconclusive, p53ts 39C tox 10µM (no result: UbGFP stabilizer, HBB splice mod, Epigenetic mod)
COc1ccc(-c2nc(SCC(=O)Nc3cccc(C(C)=O)c3)n[nH]2)cc1	p53ts 32C tox inconclusive, p53ts 39C tox 32µM (no result: UbGFP stabilizer, HBB splice mod, Epigenetic mod)
CCn1c(=O)c2cc(C(=O)Nc3cc(C)on3)sc2c2ccccc21	none (no result: Epigenetic mod)
COc1ccc2nc(SCC(N)=O)[nH]c2c1	none
CC(=O)c1cccc(NC(=O)c2cc(-c3ccc(C)cc3)on2)c1	p53ts 32C tox inconclusive
CCCCn1c(SCC(=O)OCC)nnc1-c1ccoc1C	none
CCOc1ccc(N(CC)C(=O)c2cc3c(s2)-c2ccc(Cl)cc2SC3)cc1	p53ts 39C tox 20µM (no result: UbGFP stabilizer, HBB splice mod, Epigenetic mod)

Compound activity (PubChem)
